Bioassay records as filed in PubChem BioAssay.
Compounds with a hit are over-represented: about 19% of the library has one in this group of screens.
LASV entry inh: Lassa virus entry inhibition; AID 540256; actives 1.2% (n = 300,000); Lassa virus pseudotype entry inhibition, cell reporter; Potency, µM (titrated, usually from 37.9 µM), hits mostly inhibitors; calls by dose curve; tested in HEK293 cells; note: nearly all actives have a fitted effect of over 50% in size
Pf growth 48h: P. falciparum growth inhibition at 48 hours (one generation) | P. falciparum luciferase growth in erythrocytes, 48 h | AID 504832 | Potency, µM (doses to about 28.7 µM), actives largely listed as inhibitors | actives 5.9% (n = 310,000)
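A one-generation exposure of luciferase-tagged malaria parasites in RPMI 1640/Albumax erythrocyte culture, 37 C and 5% CO2. Inhibition is inferred from decreased luminescence after adding detection reagent.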
Shiga toxin inh: inhibitors of Shiga toxin in Vero cells; Vero cells, Shiga toxin protein synthesis inhibition reporter; inhibition, % at 38.7 µM; actives 9.2% (n = 290,000); AID 2315; in the data active = inhibition mostly above about 28%, no sharp cut-off; inactive = mostly below about 43%
MARV entry inh: inhibitors of Marburg virus binding or cell entry; Marburg virus pseudotyped entry inhibition, cell reporter; Potency, µM (highest dose often 37.8 µM), usual class: inhibitors; actives 1.8% (n = 300,000); calls by dose curve; tested in HEK293 cells
Cycloheximide cs: counter-screen hit for Shiga toxin inhibitors, cycloheximide | cell reporter, cycloheximide protein synthesis inhibition counterscreen | max response, % | actives 12% (n = 300,000) | AID 2314; in the data active = max response mostly above about 13%, no sharp cut-off; inactive = mostly below about 14%; note: read at 38.3 µM for the half of the compounds with a filed dose
Pf growth 96h: P. falciparum growth inhibition at 96 hours; P. falciparum luciferase reporter growth, 96 h; Potency, µM (doses to about 28.7 µM), usual class: inhibitors; actives 6.9% (n = 320,000)
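96 h incubation, 37 C, 5% CO2, of luciferase-reporter P. falciparum-infected RBCs (2% hematocrit, 0.05% parasitemia final) with test compounds; endpoint luminescence.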
Large screens that a line does not name were inactive. Unless noted, calls come from the whole dose curve; as a rule, active = well fitted inhibition curve with a large enough effect; inconclusive = small, poorly fitted or top-dose-only effect, or another doubt; inactive = no such curve, though single readings can be large or run the other way.

CC(NC(=O)CN1CCN(S(=O)(=O)c2ccc(Br)cc2)CC1)c1ccccc1 (configuration not stated)	LASV entry inh inconclusive, Pf growth 48h inconclusive, MARV entry inh inconclusive (no result: Shiga toxin inh, Cycloheximide cs)
O=C(CNC(=O)c1nc[nH]c1C(=O)N1CCc2ccccc2C1)OCc1ccccc1	none (no result: LASV entry inh, MARV entry inh)
CSc1nc(N)c2c3c(sc2n1)CN(C)CC3	Pf growth 96h 4.7µM (no result: LASV entry inh, Pf growth 48h, MARV entry inh)
COC(CSc1nc(N)c2c3c(sc2n1)CN(C)CC3)OC	Pf growth 48h inconclusive, Cycloheximide cs 31, Pf growth 96h inconclusive (no result: LASV entry inh, MARV entry inh)
CC(=O)Nc1sc2c(c1C#N)CCC(C)C2 (configuration not stated)	Shiga toxin inh 38
Cc1cccc(CN2CCC(CNC(=O)Cn3ncc4c([nH]c5ccc(C)cc54)c3=O)CC2)c1	none (no result: Pf growth 48h, Shiga toxin inh, MARV entry inh, Cycloheximide cs, Pf growth 96h)
CCc1ccc(/C=C2/Sc3ccccc3N(CC(=O)NCCCN3CCOCC3)C2=O)cc1	Pf growth 48h inconclusive, Pf growth 96h inconclusive (no result: LASV entry inh, MARV entry inh)
COCCNC(=O)c1cc2nc3c(c(C(F)(F)F)n2n1)CCc1ccccc1-3	Pf growth 96h inconclusive
COc1ccc(CNC(=O)CCS(=O)(=O)c2ccc(Br)cc2)cc1	Pf growth 96h 4.7µM (no result: LASV entry inh, MARV entry inh)
O=C(O)C1CCCCC1C(=O)Nc1nc(-c2ccc(Cl)s2)cs1 (configuration not stated)	MARV entry inh inconclusive
C[C@@H]1C[C@@H]2[C@H]([C@H]3C=C(COC(=O)c4ccccc4)[C@@H](O)[C@]4(O)[C@@H](O)C(OC(=O)c5ccccc5)=C[C@@]14C3=O)C2(C)C	Shiga toxin inh 24 (no result: LASV entry inh, Pf growth 48h, MARV entry inh, Pf growth 96h)
CC(=O)NC(=S)Nc1sc2c(c1C(N)=O)CCC(C)C2 (configuration not stated)	Shiga toxin inh 53, MARV entry inh inconclusive, Cycloheximide cs 54
CCCC(=O)Nc1nc(-c2ccc(Cl)s2)cs1	Cycloheximide cs 38 (no result: LASV entry inh, MARV entry inh)
C=CCSc1nc(N)c2c3c(sc2n1)CN(C)CC3	Pf growth 48h inconclusive, Cycloheximide cs 21, Pf growth 96h 2.1µM (no result: LASV entry inh, MARV entry inh)
CCOC(=O)c1c(C)nc2sccn12	none
CCc1ccc(-c2csc(NC(=O)COC(=O)CCc3nc4ccccc4s3)n2)cc1	Shiga toxin inh 53, Cycloheximide cs 48
CCN(CC(=O)Nc1sc2c(c1C#N)CCC(C)C2)Cc1nc2ccccc2c(=O)[nH]1 (configuration not stated)	Pf growth 48h inconclusive, MARV entry inh inconclusive, Pf growth 96h inconclusive
CC1CCN(C(=O)CCNS(=O)(=O)c2ccc3c(c2)oc(=O)n3C)CC1	Pf growth 96h inconclusive (no result: LASV entry inh, MARV entry inh)
Cc1nc(NC(=O)COC(=O)CCc2nc3ccccc3s2)c(Cl)cc1Cl	none
COCCn1c(SCC(=O)NC2CC2)nnc1-c1ccc(Cl)cc1	none (no result: LASV entry inh, Shiga toxin inh, MARV entry inh, Cycloheximide cs)
CC(C)C(c1nnnn1Cc1ccc(F)cc1)N1CCC(C(N)=O)CC1 (configuration not stated)	none
C=CCSc1nc(N)c2c(C)c(C)sc2n1	MARV entry inh inconclusive, Cycloheximide cs 11
CCSc1nc(N)c2c3c(sc2n1)CN(C)CC3	Pf growth 48h inconclusive, Pf growth 96h inconclusive (no result: LASV entry inh)
CCCc1nnc(NC(=O)C2CCN(C(=O)C3CC(=O)N(c4ccc(C)cc4)C3)CC2)s1 (configuration not stated)	Pf growth 48h inconclusive, MARV entry inh inconclusive
CN(C)c1ccc(C(=O)N/N=C/c2cc(Br)cc(Br)c2O)cc1	LASV entry inh inconclusive, Pf growth 48h inconclusive, MARV entry inh inconclusive, Pf growth 96h inconclusive
CCc1nnc(NS(=O)(=O)c2ccc(NC(=S)NC(=O)/C=C/c3ccc(C(C)C)cc3)cc2)s1	none
O=C(Nc1nc(-c2ccc(-c3ccccc3)cc2)cs1)C1=COCCO1	MARV entry inh inconclusive
O=C(Nc1ccc([N+](=O)[O-])cc1)Nc1nc(-c2ccc(Cl)s2)cs1	LASV entry inh inconclusive, Pf growth 48h 1.9µM, MARV entry inh inconclusive, Pf growth 96h inconclusive
COc1ccc(-c2csc(NC(=O)COC(=O)C3=COCCO3)n2)cc1	Cycloheximide cs 33 (no result: LASV entry inh, MARV entry inh)
Cc1cc(=O)[nH]c(-n2nc(C)cc2C)n1	Pf growth 48h inconclusive, Pf growth 96h inconclusive
CC1CC(C)CN(CCCNS(=O)(=O)c2ccc3c(c2)oc(=O)n3C)C1 (configuration not stated)	Pf growth 96h 10µM
CC(Sc1ccc(S(=O)(=O)N2CCN(C)CC2)cn1)C(=O)NC1(C#N)CCCCC1 (configuration not stated)	Pf growth 48h inconclusive (no result: Shiga toxin inh, Cycloheximide cs)
CC(C)c1ccc(NC(=O)c2ccccc2NC(=O)C2CC=CCC2C(=O)O)cc1 (configuration not stated)	Shiga toxin inh 60, Cycloheximide cs 33
CCN(C(=O)C(C)Sc1ccc(S(=O)(=O)N2CCN(C)CC2)cn1)c1ccccc1 (configuration not stated)	Pf growth 48h inconclusive, Pf growth 96h 12µM (no result: LASV entry inh, Shiga toxin inh, MARV entry inh, Cycloheximide cs)
CCN(CC(=O)Nc1sc2c(c1C#N)CCC(C)C2)CC(=O)NC1CCS(=O)(=O)C1 (configuration not stated)	Shiga toxin inh 42, Cycloheximide cs 19, Pf growth 96h 12µM
Cc1ccc(C)n1-c1sc2c(c1C#N)CCC(C)C2 (configuration not stated)	Pf growth 96h 6.6µM (no result: Pf growth 48h)
CC(C)c1ncc(C(O)c2cccc3ccccc23)n1C (configuration not stated)	MARV entry inh inconclusive, Pf growth 96h inconclusive
O=C(Nc1cccc(Cl)c1)c1ccccc1NC(=O)C1CCCCC1C(=O)O (configuration not stated)	Cycloheximide cs 21
COc1ccc(-n2c(=O)c3sc4ccccc4c3n(Cc3ccccc3C)c2=O)cc1OC	none (no result: Pf growth 48h, Shiga toxin inh, Cycloheximide cs, Pf growth 96h)
COc1ccc(CC(=O)Nc2nc(-c3ccncc3)cs2)cc1	LASV entry inh inconclusive, Pf growth 48h inconclusive, MARV entry inh inconclusive, Pf growth 96h 13µM
CCCC(=O)Nc1nc(-c2ccc(OC)cc2)cs1	Shiga toxin inh 138, MARV entry inh inconclusive, Cycloheximide cs 40 (no result: Pf growth 96h)
CCNC(=S)N(Cc1ccc2c(c1)OCO2)C1CC(=O)N(c2ccc(F)cc2)C1=O (configuration not stated)	Pf growth 48h 9.3µM, Pf growth 96h inconclusive
O=C(NCCc1ccc(Cl)cc1)C1CCN(S(=O)(=O)c2cccc3nonc23)CC1	MARV entry inh inconclusive (no result: Pf growth 48h)
Cc1cc(C(=O)Nc2sc3c(c2C#N)CCC(C)C3)cs1 (configuration not stated)	Shiga toxin inh 126, MARV entry inh inconclusive, Cycloheximide cs 38, Pf growth 96h inconclusive
CN1C2CCC1C(COC(=O)c1ccccc1)C(O)C2 (configuration not stated)	Pf growth 48h inconclusive
CC(C)c1ccc(NC(=O)c2ccccc2NC(=O)C2CCCCC2C(=O)O)cc1 (configuration not stated)	Shiga toxin inh 60, Cycloheximide cs 39
CC(NC(=O)Cc1ccc(S(=O)(=O)N2CCCCC2)cc1)c1ccccc1 (configuration not stated)	Pf growth 48h 12µM, Pf growth 96h 8.3µM (no result: LASV entry inh, Shiga toxin inh, MARV entry inh, Cycloheximide cs)
CC(C)N(C(=O)CSc1ccc(S(=O)(=O)N2CCCCC2)cn1)c1ccccc1	Pf growth 48h 8.3µM, Pf growth 96h inconclusive (no result: LASV entry inh, Shiga toxin inh, MARV entry inh, Cycloheximide cs)
